Assay [1] relates to Wnt5a (protein binding on small-molecule microarray). The assay can be described thus: Wnt5a binders on small-molecule microarray, primary screen, biophysical, 635/667 nm fluorescence (AID 1142).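 Also: fluorescence read at 667 nm with signal to noise per printed feature.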 The settings on record: 635 nm fluorescence, higher = more signal.
A short description of assay [2]: cell viability in Huh7 cells, primary screen, cytotoxicity control for HCV replication inhibitor project, CellTiter-Glo luminescence, basal, 48 h (AID 1143).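 Also: Huh7 hepatoma cells carrying a hepatitis C replication reporter with no stimulus; test concentration not given here.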 The settings on record: Huh7 HCV replicon, higher = more signal, called active from +8 up or from −8 down. For orientation: In ATP-based viability assays light output follows the ATP content of the culture.
A short description of assay [3]: P. aeruginosa biofilm formation inhibitors, primary screen, PAO1 strain, BacTiter-Glo luminescence, LB-PBS (AID 1144). Conditions: 12 h, higher = more signal.
A short description of assay [4]: CREB reporter modulators without forskolin, primary screen, cell-based, PC12, CRE-LacZ reporter, unstimulated (AID 1145). Conditions: no forskolin, luminescence, 4.5 h, higher = more signal, called active from +8 up or from −8 down.
Assay [5] can be described thus: CREB reporter modulators under forskolin, primary screen, cell-based, PC12, CRE-LacZ reporter, forskolin-stimulated (AID 1146).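 Also: PC12 cells with 6xCRE LacZ reporter stimulated by forskolin 10 µM; beta-galactosidase reporter signal reflecting CREB driven transcription.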 Conditions: luminescence, 4.5 h, higher = more signal, called active from +8 up or from −8 down.
Assay [6] has as its target Streptavidin (Streptomyces avidinii) (UniProt P22629). Kind of assay: streptavidin binders on small-molecule microarray, primary screen, artefact control for SMM compound annotation, biophysical, 635/667 nm fluorescence (AID 1147).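 Also: signal reflects streptavidin binding to arrayed compounds as a control protein.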 The settings on record: streptavidin binding, higher = more signal.
Assay [7] can be described thus: small-molecule binders of probe aInhba, primary screen, biochemical, small-molecule microarray, 635/667 nm fluorescence (AID 1148).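 Also: score merges 667nm spot fluorescence with signal-to-noise for antibody binding to printed compounds.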 Conditions: higher = more signal.
For assay [8], the target named is Torsin-1A (Homo sapiens) (UniProt O14656). Kind of assay: torsin A binders from cell lysate, primary screen, small-molecule microarray, wild-type, 635/667 nm (AID 1149). Conditions: COS7 hTOR1A-WT lysate, 635 nm fluorescence, higher = more signal.
Chain of Torsin-1A (Homo sapiens) (O14656 whole entry, looked up): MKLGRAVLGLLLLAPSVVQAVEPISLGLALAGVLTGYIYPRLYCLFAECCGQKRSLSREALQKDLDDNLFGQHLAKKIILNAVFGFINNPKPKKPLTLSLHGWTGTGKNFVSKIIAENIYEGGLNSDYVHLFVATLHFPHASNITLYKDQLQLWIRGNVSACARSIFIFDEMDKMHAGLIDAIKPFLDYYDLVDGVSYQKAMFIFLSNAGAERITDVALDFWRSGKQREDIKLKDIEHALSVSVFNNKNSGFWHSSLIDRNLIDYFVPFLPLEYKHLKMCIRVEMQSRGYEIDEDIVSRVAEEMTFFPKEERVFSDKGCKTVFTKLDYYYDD
For assay [9] the target is unchanged. Kind of assay: small-molecule binders of mutant TOR1A in lysate, primary screen, cell lysate, small-molecule microarray, COS7 lysate, 635/667 nm fluorescence (AID 1150).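 Also: score pools 667 nm emission and signal to noise measuring lysate protein binding.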 The settings on record: COS7 hTOR1A mutant lysate, 635 nm fluorescence, higher = more signal.
Assay [10] has as its system Sonic hedgehog protein (Shh). Kind of assay: small-molecule binders of Shh protein, primary screen, biochemical, small-molecule microarray, 635/667 nm fluorescence (AID 1151).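 Also: Shh protein binding to compounds spotted on small-molecule microarray slides; score combines spot fluorescence intensity with signal-to-noise across triplicate slides.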 Conditions: small-molecule microarray binding, 635 nm fluorescence; higher = more signal.

Activity calls are given as the source filed them. Unless noted, no rule for the calls is given here.

Chain of Streptavidin (Streptomyces avidinii) (P22629 whole entry, looked up): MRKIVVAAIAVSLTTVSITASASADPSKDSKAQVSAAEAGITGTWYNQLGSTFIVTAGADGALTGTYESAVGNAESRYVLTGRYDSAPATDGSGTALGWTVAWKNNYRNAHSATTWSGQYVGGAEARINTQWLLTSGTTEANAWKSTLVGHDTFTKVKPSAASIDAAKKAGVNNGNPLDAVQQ

`C[C@@H]1ON(c2ccccc2)[C@H](c2ccccc2)[C@H]1C(=O)O`: the composite z-score in [1] was -0.0071; in [6] it was 0.0265; in assay [7] it was 0.134; in assay [8], 0.404; in assay [9], -0.115; in assay [10], 1.01. Also, the z-score was 0.343 (inactive) in [2], -0.525 (inactive) in [3], 0.308 (inactive) in assay [4] and 0.411 (inactive) in assay [5].

As to `COc1ccc(CCNC(=O)[C@@H]2c3ccccc3C(=O)N(Cc3ccccc3OC)[C@H]2c2ccc(CO)cc2)cc1`, the composite z-score in assay [1] is 0.321; in [6], 0.628; in assay [7], 0.0028; in assay [8], 0.824; in assay [9] it was 0.321; in assay [10], 0.126. For the same compound, the z-score is -0.449 (inactive) in [2], -0.0742 (inactive) in [3], 0.531 (inactive) in assay [4] and -1.12 (inactive) in assay [5].

With `O=C1O[C@H](c2ccccc2)[C@H](c2ccccc2)N2[C@H]1[C@@H](C(=O)N1CCN(c3ncccn3)CC1)[C@]1(C(=O)Nc3ccc(C#CCCO)cc31)[C@H]2c1ccc(O)cc1`, the composite z-score in assay [1] came to 0.313; in assay [6], 1.05; in assay [7], 0.0111; in [8] it was 0.161; in [9], 0.0065; in assay [10], 0.429. Also, the z-score was -0.522 (inactive) in assay [2], -0.218 (inactive) in assay [3], 0.0653 (inactive) in assay [4] and 0.253 (inactive) in assay [5].

On to `CC(C)NC(=O)[C@@]1(c2ccc([N+](=O)[O-])cc2)CC(=O)N(CC23CC4CC(CC(C4)C2)C3)[C@@H]1c1ccc(CO)cc1`, for which the composite z-score in assay [1] was found to be 0.821; in assay [6] it was 0.771; in [7] it was 1.19; in [8], 1.17; in assay [9], 1.36; in [10], 1.95. Besides, the z-score in [2] is -4.42 (inactive); in assay [3], -0.336 (inactive); in assay [4], 0.362 (inactive); in assay [5] it was 0.795 (inactive).

`CN(C)C(=O)[C@]1(Cc2ccccc2)N=C(c2ccc(OCCCO)cc2)O[C@@H]1c1ccccc1CN=[N+]=[N-]`: the composite z-score in [1] amounted to 0.552; in [6] it was 1.34; in assay [7] it was 0.136; in [8], 1.12; in assay [9] it was 0.737; in assay [10], 0.0325. The z-score in assay [2] was -3.95 (inactive); in assay [3], -0.754 (inactive); in assay [4], -0.655 (inactive); in assay [5], 2.45 (inactive).

Regarding `C=C(COC)/C(=C/C[C@H](OC(C)=O)c1ccccc1OCCO)c1cc(C(=O)OC)ccc1OC`, the composite z-score was 0.0266 in [1]; -0.432 in assay [6]; -0.0589 in assay [7]; -0.035 in assay [8]; 0.727 in [9]; 1.2 in assay [10]. Also, the z-score in assay [2] is -3.38 (inactive); in [3], 0.0472 (inactive); in assay [4], 14.7 (active); in [5], 0.659 (inactive).

For `COc1cc(CO)cc(I)c1O[C@H]1C=C(C(=O)NCCO)C[C@@H](NC2CCCCCC2)[C@@H]1O`, the composite z-score in [1] was 0.29; in [6] it was -0.0211; in [7], -0.0115; in [8], 0.0076; in [9], 0.243; in [10] it was 1.3. Further, the z-score in [2] was -1.65 (inactive); in assay [3], 0.0741 (inactive); in [4], 5.46 (inactive); in [5], 0.0453 (inactive).

With `O=C1[C@@H]2[C@@H](CC(COc3ccccc3)=C([C@H](O)CCc3ccccc3)[C@@H]2CO)C(=O)N1Cc1ccccc1`, the composite z-score was -0.0252 in assay [1]; 0.541 in [6]; -0.274 in assay [7]; -0.19 in assay [8]; 0.167 in assay [9]; 0.801 in assay [10]. Also, the z-score is -2.37 (inactive) in [2], -0.423 (inactive) in [3], 4.74 (inactive) in assay [4] and 0.831 (inactive) in [5].

Regarding `COCCOC(=O)N1C(=O)[C@@]2(c3cc(C#CCNC(N)=O)ccc31)[C@H](C(=O)Nc1nc3ccccc3s1)[C@H]1C(=O)O[C@H](c3ccccc3)[C@H](c3ccccc3)N1[C@@H]2c1ccccc1OCCO`, the composite z-score in assay [1] is 0.553; in assay [6], 0.158; in assay [7] it was 0.152; in assay [8] it was 0.508; in assay [9] it was 0.0351; in [10] it was 1.82. Moreover, the z-score in assay [2] was -2.11 (inactive); in [3], -0.264 (inactive); in [4], -0.465 (inactive); in [5], -0.154 (inactive).

As for `C=CC[C@@]1(C(=O)OC)N=C(c2ccc(OCCCO)cc2)O[C@@H]1c1ccccc1N=[N+]=[N-]`, the composite z-score in assay [1] is 0.938; in assay [6] it was -0.195; in assay [7] it was 0.286; in assay [8], 0.288; in assay [9], 0.672; in assay [10], 2.02. Also, the z-score is -3.5 (inactive) in [2], -1.57 (inactive) in assay [3], 1.79 (inactive) in assay [4] and -0.775 (inactive) in [5].

For `O=C1C2C=CC(C(O)c3c(F)cccc3Cl)N(Nc3ccc([N+](=O)[O-])cc3)C2C(=O)N1c1ccccc1` (stereo not given), the composite z-score in assay [1] was determined as 0.469; in assay [6] it was 1.26; in assay [7], 0.142; in assay [8], 0.414; in assay [9], 1.03; in assay [10], 1.01. Moreover, the z-score in assay [2] was -1.39 (inactive); in assay [3], -1.44 (inactive); in assay [4] it was -0.0787 (inactive); in [5] it was 0.329 (inactive).

Regarding `O=C1NC(=O)C2C1C=CC(C(O)c1ccc([N+](=O)[O-])cc1)N2Nc1ccccn1` (stereo not given), the composite z-score was -0.0851 in assay [1]; -0.115 in [6]; -0.0059 in assay [7]; 0.419 in [8]; -0.306 in [9]; -0.371 in assay [10]. The z-score is 1.06 (inactive) in assay [2], -0.295 (inactive) in assay [3], -0.133 (inactive) in assay [4] and -0.728 (inactive) in assay [5].

Regarding `COc1ccc(C(O)C2C=CC3C(=O)NC(=O)C3N2Nc2ccc(Cl)cc2Cl)c2ccccc12` (stereo not given), the composite z-score was -0.181 in [1]; 0.767 in [6]; -0.0757 in assay [7]; -0.392 in assay [8]; 0.275 in assay [9]; 0.461 in assay [10]. The z-score in assay [2] was -1.74 (inactive); in [3], -1.13 (inactive); in assay [4], 1.01 (inactive); in [5], -0.525 (inactive).

For `CC(C)C(O)C1C=CC2C(=O)NC(=O)C2N1Nc1ccccn1` (stereo not given), the composite z-score in [1] is 0.122; in assay [6], 0.0669; in assay [7] it was -0.0421; in [8] it was 0.238; in [9], 0.407; in assay [10], -0.212. Besides, the z-score in assay [2] is 0.813 (inactive); in [3] it was -0.248 (inactive); in assay [4], -0.143 (inactive); in assay [5], 0.219 (inactive).

The record behind these values is PubChem BioAssay.
